# About 79,000 compounds went through this panel and 15% of them were active in at least one assay; those are over-represented in the sample as a whole. A number with no mark means an inactive call. Active and inactive are the calls of the source. Cut-off read from the data, not from the text of the source: active = growth inhibition above about 70%; inactive = the rest.
# Legend:
# [1] = NCI Yeast Anticancer Drug Screen. Data for the wt1 strain (AID 149);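 note: 0% = growth of vehicle-treated wt1 cultures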; conditions: S. cerevisiae wt1 strain (SPY 50644) growth inhibition, stronger effect = higher value
# Procedure, shortened: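 The wt1 strain was treated with compounds, and growth was compared with vehicle-treated cultures to give inhibition.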
# [2] = NCI Yeast Anticancer Drug Screen. Data for the rad50EPP+ strain (AID 151);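 note: 0% = growth of vehicle-treated control cultures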; conditions: S. cerevisiae rad50 mutant strain, stronger effect = higher value
# Procedure, shortened: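 Growth inhibition read against vehicle controls in rad50EPP+ yeast, a strain altered in DNA damage repair, after compound exposure.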
# [3] = NCI Yeast Anticancer Drug Screen. Data for the rad50 strain (AID 155);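 note: 0% = growth of vehicle-only cultures of the same strain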; conditions: S. cerevisiae rad50 strain growth inhibition, stronger effect = higher value
# Procedure, shortened: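 Cells are treated with compound, grown, and their growth is then scored against vehicle-only cultures of the same repair-deficient yeast strain.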
# [4] = NCI Yeast Anticancer Drug Screen. Data for the mec2-1 strain (AID 157); conditions: S. cerevisiae mec2-1 strain, stronger effect = higher value
# Procedure, shortened: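 Yeast mec2-1 mutant treated with compound. Readout: growth inhibition vs vehicle controls.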
# [5] = NCI Yeast Anticancer Drug Screen. Data for the rad14 strain (AID 159);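 note: 0% = growth of vehicle-treated control cultures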; conditions: S. cerevisiae rad14 strain growth inhibition, stronger effect = higher value
# Procedure, shortened: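 Readout: yeast growth inhibition, referenced to vehicle-only cultures. Strain bears a defined alteration in DNA damage repair.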
# [6] = NCI Yeast Anticancer Drug Screen. Data for the sgs1 mgt1 strain (AID 161);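 note: 0% = growth of cultures given vehicle only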; conditions: S. cerevisiae sgs1 mgt1 strain, stronger effect = higher value
# Procedure, shortened: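 Inhibition of yeast growth, normalised to vehicle-treated controls, is reported for a strain bearing genetic alterations in DNA damage repair.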
# [7] = NCI Yeast Anticancer Drug Screen. Data for the CLN2oe strain (AID 163);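 note: 0% = growth of vehicle-only control cultures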; conditions: S. cerevisiae CLN2oe strain, stronger effect = higher value
# Procedure, shortened: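 Read-out: yeast growth inhibition, expressed relative to vehicle-only controls. The strain bears an engineered cell-cycle alteration.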
# [8] = NCI Yeast Anticancer Drug Screen. Data for the cln2 rad14 strain (AID 165);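 note: 0% = growth equal to vehicle treated cultures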; conditions: S. cerevisiae cln2 rad14 strain, stronger effect = higher value
# Procedure, shortened: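 cln2 rad14 yeast strain; compound exposure; growth inhibition read vs vehicle controls.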
# [9] = NCI Yeast Anticancer Drug Screen. Data for the bub3 strain (AID 167); conditions: S. cerevisiae bub3 mutant strain, stronger effect = higher value
# Procedure, shortened: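 Part of a panel of yeast mutants defective in DNA damage repair or cell cycle regulation. Each strain is grown with compound, and inhibition is calculated relative to solvent-treated cultures.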
# [10] = NCI Yeast Anticancer Drug Screen. Data for the wt2 strain (AID 169);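 note: 0% = growth of vehicle-treated yeast cultures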; conditions: S. cerevisiae wt2 strain growth inhibition, stronger effect = higher value
# Procedure, shortened: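 Read-out: growth inhibition versus vehicle-treated control cultures after compound exposure of the yeast strain.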
# [11] = NCI Yeast Anticancer Drug Screen. Data for the mlh1 strain (AID 171);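 note: 0% = growth of vehicle-treated control cultures of the same strain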; conditions: S. cerevisiae mlh1 strain growth inhibition, stronger effect = higher value
# Procedure, shortened: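 Read-out: growth inhibition versus vehicle controls. Strain: engineered yeast with a defined DNA repair or cell cycle defect, compound-treated.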
# [12] = NCI Yeast Anticancer Drug Screen. Data for the sgs1 strain (AID 173);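 note: 0% = growth of vehicle-only control cultures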; conditions: S. cerevisiae sgs1 mutant, stronger effect = higher value
# Procedure, shortened: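 Read-out: yeast growth inhibition relative to vehicle controls, following compound exposure of a strain with a defined DNA repair/cell cycle alteration.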
# [13] = NCI Yeast Anticancer Drug Screen. Data for the mlh1 rad18 strain (AID 175); conditions: S. cerevisiae mlh1 rad18 strain growth inhibition, stronger effect = higher value
# Procedure, shortened: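 Yeast w/ defined DNA-repair lesions; compound exposure; growth vs vehicle controls → % inhibition.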
# [14] = NCI Yeast Anticancer Drug Screen. Data for the rad18 strain (AID 177); conditions: S. cerevisiae rad18 mutant growth inhibition, stronger effect = higher value
# Procedure, shortened: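 Readout: growth inhibition vs vehicle controls. Cells: genetically altered yeast strain, DNA repair defect.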
# [15] = at 5.0 µM (retest, dose inferred, filed as 0.5)
# [16] = at 50.0 µM (retest, dose inferred, filed as 5.0)
compound,measurement,setting,value
CC1(C)C(C=O)=CCC1CC(N)=O (stereo not drawn),growth inhibition,[1]; at 1.2 µM,-1%
same,growth inhibition,[1]; at 3.7 µM,0%
same,growth inhibition,[1]; at 11.0 µM,2%
same,growth inhibition,[1]; at 33.0 µM,3%
same,growth inhibition,[1]; at 100.0 µM,29%
same,growth inhibition,[2]; at 1.2 µM,1%
same,growth inhibition,[2]; at 3.7 µM,-2%
same,growth inhibition,[2]; at 11.0 µM,0%
same,growth inhibition,[2]; at 33.0 µM,20%
same,growth inhibition,[2]; at 100.0 µM,93% (active)
same,growth inhibition,[3]; at 1.2 µM,-1%
same,growth inhibition,[3]; at 3.7 µM,-1%
same,growth inhibition,[3]; [15],-2%
same,growth inhibition,[3]; at 11.0 µM,-1%
same,growth inhibition,[3]; at 33.0 µM,1%
same,growth inhibition,[3]; [16],43%
same,growth inhibition,[3]; at 50.0 µM,98.5% (active)
same,growth inhibition,[3]; at 100.0 µM,40%
same,growth inhibition,[4]; at 1.2 µM,0%
same,growth inhibition,[4]; at 3.7 µM,2%
same,growth inhibition,[4]; [15],4%
same,growth inhibition,[4]; at 11.0 µM,1%
same,growth inhibition,[4]; at 33.0 µM,7%
same,growth inhibition,[4]; [16],39%
same,growth inhibition,[4]; at 50.0 µM,98% (active)
same,growth inhibition,[4]; at 100.0 µM,96% (active)
same,growth inhibition,[5]; at 1.2 µM,-3%
same,growth inhibition,[5]; at 3.7 µM,-2%
same,growth inhibition,[5]; at 11.0 µM,-3%
same,growth inhibition,[5]; at 33.0 µM,6%
same,growth inhibition,[5]; at 100.0 µM,99% (active)
same,growth inhibition,[6]; [15],-3%
same,growth inhibition,[6]; [16],-2%
same,growth inhibition,[6]; at 50.0 µM,87.3% (active)
same,growth inhibition,[7]; at 1.2 µM,-5%
same,growth inhibition,[7]; at 3.7 µM,-2%
same,growth inhibition,[7]; at 11.0 µM,-1%
same,growth inhibition,[7]; at 33.0 µM,-2%
same,growth inhibition,[7]; at 100.0 µM,12%
same,growth inhibition,[8]; [15],-3%
same,growth inhibition,[8]; [16],4%
same,growth inhibition,[8]; at 50.0 µM,38.4%
same,growth inhibition,[9]; at 1.2 µM,-3%
same,growth inhibition,[9]; at 3.7 µM,-7%
same,growth inhibition,[9]; [15],-19%
same,growth inhibition,[9]; at 11.0 µM,-2%
same,growth inhibition,[9]; at 33.0 µM,-5%
same,growth inhibition,[9]; [16],-8%
same,growth inhibition,[9]; at 50.0 µM,99.2% (active)
same,growth inhibition,[9]; at 100.0 µM,93% (active)
same,growth inhibition,[10]; at 1.2 µM,-1%
same,growth inhibition,[10]; at 3.7 µM,1%
same,growth inhibition,[10]; at 11.0 µM,4%
same,growth inhibition,[10]; at 33.0 µM,9%
same,growth inhibition,[10]; at 100.0 µM,83% (active)
same,growth inhibition,[11]; at 1.2 µM,2%
same,growth inhibition,[11]; at 3.7 µM,0%
same,growth inhibition,[11]; at 11.0 µM,4%
same,growth inhibition,[11]; at 33.0 µM,9%
same,growth inhibition,[11]; at 100.0 µM,96% (active)
same,growth inhibition,[12]; at 1.2 µM,-1%
same,growth inhibition,[12]; at 3.7 µM,4%
same,growth inhibition,[12]; at 11.0 µM,6%
same,growth inhibition,[12]; at 33.0 µM,23%
same,growth inhibition,[12]; at 100.0 µM,99% (active)
same,growth inhibition,[13]; [15],-6%
same,growth inhibition,[13]; [16],71% (active)
same,growth inhibition,[13]; at 50.0 µM,88.7% (active)
same,growth inhibition,[14]; at 1.2 µM,0%
same,growth inhibition,[14]; at 3.7 µM,0%
same,growth inhibition,[14]; at 11.0 µM,22%
same,growth inhibition,[14]; at 33.0 µM,6%
same,growth inhibition,[14]; at 100.0 µM,54%
